HTT promoter inh: inhibitors of huntingtin promoter activity. hit rate 0.93% among 48,000. HEK293 HTT promoter firefly luciferase reporter, 24 h. AID 1508623. Potency, µM (highest dose often 57.5 µM), actives largely listed as inhibitors; note: nearly all actives have a fitted effect of over 50% in size
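Firefly luciferase signal from promoter-reporter HEK293 cells was scaled between vehicle (0%) and zero RLU (-100%). Compounds were tested at final concentrations of up to 57.5 uM over 24 h at 37 degrees C. PTC124 at 50 uM final served as control inhibitor.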
p53null 32C tox: p53 null cell cytotoxicity, permissive temperature; Potency, µM (series often up to 46.1 µM), usual class: cytotoxic; hit rate 0.62% among 55,000; H1299-neo p53 null cells, ATP luminescence, 24 h, 32C; note: nearly all actives have a fitted effect of over 55% in size
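Cells lacking p53 (H1299-neo) are plated at 600 per well and allowed to settle overnight at 37C. Test compounds (up to 46 uM) are added and held 24 hours at 32C, then ATP is quantified by luminescence.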
GPR32 ag: agonists of human resolvin D1 receptor DRV1 (GPR32); CHO-K1 GPR32 beta-arrestin PathHunter luminescence, 90 min; zero percent set by DMSO-only wells; activation, % at 76.9 µM; hit rate 2.5% among 48,000; AID 1346428;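 active = activation of at least 60% and not above a set upper limit, about 1 call in 100 departs from these limits; inconclusive = activation of 40% to 60%, or above that upper limit; inactive = activation under 40%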
Target sequence (O75388 whole entry, looked up): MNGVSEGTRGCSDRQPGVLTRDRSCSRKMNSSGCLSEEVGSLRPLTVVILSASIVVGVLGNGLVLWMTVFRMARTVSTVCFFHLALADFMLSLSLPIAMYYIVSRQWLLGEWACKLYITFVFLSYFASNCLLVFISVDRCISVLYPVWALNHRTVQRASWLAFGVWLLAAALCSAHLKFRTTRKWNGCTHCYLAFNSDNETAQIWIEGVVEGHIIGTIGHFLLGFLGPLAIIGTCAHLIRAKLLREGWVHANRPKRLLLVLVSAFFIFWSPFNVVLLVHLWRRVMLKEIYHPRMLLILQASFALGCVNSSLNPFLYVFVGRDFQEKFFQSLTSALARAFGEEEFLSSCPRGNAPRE
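PathHunter enzyme-fragment complementation, CHO-K1 GPR32 stable line; 2,500 cells/well, overnight attach; cpd 90 min 37 °C 5% CO2; detection reagent 1 h RT; chemiluminescence. DMSO = EC0.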
HTT-AS act: HTT-AS promoter activation. Potency, µM (doses to about 57.5 µM), most hits filed as activators. hit rate 0.24% among 48,000. HEK293 HTT-AS promoter firefly luciferase reporter, 24 h; response scale: percent change from vehicle, -100% = no light; note: nearly all actives have a fitted effect of over 55% in size
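Luminescence was read after Dual-Glo reagent and a 10 min room-temperature incubation. Values were normalized to vehicle (0% activity) and zero RLU (-100% activity). Reporter HEK293 cells had been exposed to compounds (up to 57.5 uM final) for 24 h.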
p53null 39C kill: p53 null cell cytotoxicity, nonpermissive temperature; H1299 p53-null (neo) cells, 39C, ATPlite viability, 24 h; Potency, µM (titrated, usually from 46.1 µM), usual class: cytotoxic; hit rate 0.97% among 55,000; note: nearly all actives have a fitted effect of over 50% in size
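Luminescent ATP signal reported cell survival after H1299 lines (neo, p53 null; or p53 A138V) received up to 46 uM compound and 24 hr incubation at 39C.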
Large screens that a line does not name were inactive; ! = not confirmed by another sample. A selection: hits, their analogues and other compounds. The true share with any hit is near 3.9%. Unless noted, calls come from the whole dose curve; as a rule, active = well fitted curve in the direction sought with a large enough effect; inconclusive = small, poorly fitted or top-dose-only effect, or another doubt; inactive = no such curve, though single readings can be large; an effect the other way counts as inactive or inconclusive.

Cc1ccc(/C=C/C(=O)Nc2nc(-c3cccs3)ns2)cc1	GPR32 ag 70.4
CC(C=CC(=O)NO)=C[C@@H](C)C(=O)c1ccc(N(C)C)cc1	none (no result: p53null 32C tox, GPR32 ag, p53null 39C kill)
Cc1ccc(C(C)C)c(OCC(=O)Nc2cc(-c3nc4ccccc4[nH]3)ccc2C)c1	HTT promoter inh inconclusive, p53null 32C tox inconclusive, p53null 39C kill 7.94µM
COc1ccccc1OCCCSc1nc(-c2ccc(C(C)(C)C)cc2)nc2cc(=O)[nH]n12	GPR32 ag 75 (no result: HTT promoter inh, HTT-AS act)
COc1ccc(Cn2c(CO)cnc2SCc2ccccc2C)cc1	HTT-AS act inconclusive
CC(C)COc1ccc(C(=O)Nc2onc3c2CCCC3)cc1	p53null 32C tox inconclusive, GPR32 ag 114, p53null 39C kill 13µM
CCCN(CCC)c1nc(-c2ccccc2F)nc2ccccc12	none
CN(C)C(=O)c1ccc(S(=O)(=O)c2ccc(NC(=O)[C@@](C)(O)C(F)(F)F)c(Cl)c2)cc1	none (no result: p53null 32C tox, GPR32 ag, p53null 39C kill)
CCOc1ccc(CNCc2c(C(=O)O)c(C)n(Cc3c(F)cccc3Cl)c2C)cc1OC	none
C#CC(C)(CC)NC(=O)Cn1nnc(-c2ccc(OCc3ccccc3F)cc2)n1 (configuration not stated)	GPR32 ag 91
COc1ccc(OC)c(S(=O)(=O)Nc2cccc(-c3ccc(N4CCCCC4)nn3)c2)c1	none (no result: HTT promoter inh, HTT-AS act)
O=C(Nc1ccc(F)cc1F)c1ccc(-c2ccccc2)s1	p53null 39C kill inconclusive
Cc1cc(C)c(Cn2c(CCNC(=O)c3ccco3)nc3ccccc32)c(C)c1	GPR32 ag 68 (no result: HTT promoter inh, HTT-AS act)
CC(=O)Nc1nc(C)c(-c2ccc(Cl)c(S(=O)(=O)NCCO)c2)s1	HTT promoter inh inconclusive (no result: p53null 32C tox, GPR32 ag, p53null 39C kill)
COCCCNc1nc(NCc2ccccc2OC)c2cnn(C)c2n1	HTT promoter inh inconclusive, GPR32 ag 75.1
CC(C)Oc1ccc(CNC(=O)c2cccc(NC(=O)c3nsc4ccccc34)c2)cc1	p53null 32C tox inconclusive, HTT-AS act inconclusive
O=C(Nc1cccc(F)c1)c1ccc(-c2ccccc2)s1	GPR32 ag 68, HTT-AS act inconclusive, p53null 39C kill inconclusive
CCc1ccc(CNCc2c(C(=O)O)c(C)n(Cc3c(F)cccc3Cl)c2C)cc1	GPR32 ag 95
O=C(NCc1ccco1)c1ccc(Cn2c(SCc3ccc(F)cc3)nc3cccnc32)cc1	p53null 32C tox inconclusive, p53null 39C kill 13µM
CCc1ccc(C(c2ccccc2)c2c[nH]c3ccc(C)cc23)s1 (configuration not stated)	p53null 32C tox inconclusive
COc1cccc(CNC(=O)C2CCC(CNS(=O)(=O)c3ccc(Br)s3)CC2)c1 (configuration not stated)	none
O=C(c1ccc(CSc2nc3ccncc3n2Cc2ccccc2F)cc1)N1CCCCCC1	p53null 39C kill inconclusive
CCN(CC)C(=O)C1CN2CCc3cc(OC)c(OC)cc3C2CC1OC(C)=O (configuration not stated)	none (no result: p53null 32C tox, p53null 39C kill)
Fc1ccc(Nc2nc3nonc3nc2Nc2cccc(C(F)(F)F)c2)cc1	HTT promoter inh 1.3µM, p53null 32C tox inconclusive, p53null 39C kill 5.6µM
CCn1c(-c2nonc2N)nc2cncc(CNC3CCNCC3)c21	none (no result: p53null 32C tox, GPR32 ag, p53null 39C kill)
COCCCNc1nc(NCc2ccc(C)cc2)c2cnn(C)c2n1	HTT promoter inh inconclusive, GPR32 ag 69.1
CC(=O)N1c2ccc(S(=O)(=O)NCC3CCC(C(=O)Nc4cccc(F)c4)CC3)cc2CC1C (configuration not stated)	HTT promoter inh inconclusive, GPR32 ag 64
Cc1ccc(-n2c(-c3ccco3)nc3c(cnn3-c3ccc(C)cc3)c2=O)cc1	none
COc1ccc(OC(=O)c2cc(-c3ccc4c(c3)OCCO4)on2)cc1	p53null 32C tox 13µM, p53null 39C kill inconclusive
CCN(CC)CCn1c(=N)n(CC(O)COc2ccccc2C)c2ccccc21 (configuration not stated)	HTT promoter inh inconclusive, p53null 39C kill 18µM
Cc1ccc(Cn2c(SCc3ccc(C(=O)N4CCCCCC4)cc3)nc3ccncc32)cc1	HTT promoter inh 32µM
COc1cccc([C@@H](C)NCCCc2ccccc2Cl)c1	HTT-AS act inconclusive (no result: p53null 32C tox, GPR32 ag, p53null 39C kill)

Screens: PubChem BioAssay, National Center for Advancing Translational Sciences (NCATS)
